Rows were chosen to be rich in hits. Some 11% of all compounds tested hit in one or more screens of this group.
NPR1 antag: antagonists of human natriuretic peptide receptor Npr1; P16066; HEK293 hNpr1 GloSensor cGMP, ANP-stimulated luminescence; Potency, µM (top dose mostly 46.3 µM), inactives show top-dose activity change, negative = inhibition, actives largely listed as inhibitors; 1.6% of 76,000 active; AID 1347048; calls by dose curve; note: % is set by controls: 0 for no effect and ±100 for the full control effect; nearly all actives have a fitted effect of over 60% in size
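HEK293 cells stably expressing human Npr1 and cGMP GloSensor pGS-40F, loaded 2 h with 2% GloSensor reagent, given compound 30 min at room temperature. Luminescence read before and 20 min after 0.1 nM hNppA.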
FLuc inh-1: inhibitors of firefly (Photinus pyralis) luciferase; P08659; Potency, µM (titrated, usually from 115 µM), actives largely listed as inhibitors; AID 1347043; 2.5% of 76,000 active; purified P. pyralis luciferase, luminescence, biochemical; note: % is set by controls: 0 for no effect and ±100 for the full control effect; nearly all actives have a fitted effect of over 65% in size
Target sequence (P08659 whole entry, looked up): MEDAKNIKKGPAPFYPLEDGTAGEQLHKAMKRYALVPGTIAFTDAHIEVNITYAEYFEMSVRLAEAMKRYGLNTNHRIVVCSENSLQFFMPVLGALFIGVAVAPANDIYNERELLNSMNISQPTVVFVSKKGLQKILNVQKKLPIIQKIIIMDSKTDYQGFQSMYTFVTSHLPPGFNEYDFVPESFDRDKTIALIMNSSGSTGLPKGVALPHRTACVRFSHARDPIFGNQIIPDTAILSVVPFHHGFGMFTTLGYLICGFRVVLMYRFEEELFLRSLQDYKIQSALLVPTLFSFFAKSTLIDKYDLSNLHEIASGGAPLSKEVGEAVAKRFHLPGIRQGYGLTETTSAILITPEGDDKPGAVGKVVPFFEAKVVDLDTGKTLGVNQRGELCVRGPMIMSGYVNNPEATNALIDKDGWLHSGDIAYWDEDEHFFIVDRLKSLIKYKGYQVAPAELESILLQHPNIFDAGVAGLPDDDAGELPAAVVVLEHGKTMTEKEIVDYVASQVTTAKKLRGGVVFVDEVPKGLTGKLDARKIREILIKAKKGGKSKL
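Inhibitors were tested against purified firefly luciferase in a biochemical, low-substrate format (both substrates at 10uM) and luminescence measured with a CCD imager.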
NIH3T3 tox: NIH 3T3 cell cytotoxicity; 4.3% of 94,000 active; NIH 3T3 viability, CellTiter-Glo ATP luminescence, 48-72 h; AID 1345082; Potency, µM (highest dose often 96.7 µM), for the others: top-dose activity change, negative = cytotoxicity, hits mostly inhibitors; note: % is set by controls: 0 for no effect and ±100 for the full control effect; nearly all actives have a fitted effect of over 55% in size
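NIH 3T3 cells at 400 cells/well received 23 nL of compound by pintool and were incubated 48 or 72 h at 37 °C. Viability was read as ATP-coupled CellTiter-Glo luminescence.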
HEK293 tox: HEK 293 cell cytotoxicity; HEK 293 viability, ATP luminescence (CellTiter-Glo), 48-72 h; Potency, µM (series often up to 115 µM), inactives show at the highest dose activity change, negative = cytotoxicity, actives largely listed as inhibitors; 6.6% of 94,000 active; note: % is set by controls: 0 for no effect and ±100 for the full control effect; nearly all actives have a fitted effect of over 60% in size
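250 HEK 293 cells/well; compound by pintool; incubated 48 or 72 hr at 37 degree Celsius; CellTiter-Glo added, 10 min RT, luminescence imaged.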
FLuc SDR no ATP: binders stabilizing firefly luciferase, without ATP | shares compounds with FLuc inh-1 | Purified FLuc-C-HiBiT, Nano-Glo HiBiT luminescence, no ATP | Potency, µM (top dose mostly 32.7 µM), inactives show at the highest dose activation (signal gain), actives largely listed as activators | 7.8% of 1,300 active | AID 1963318; note: nearly all actives have a fitted effect of over 55% in size
FLuc SDR ATP: binders stabilizing firefly luciferase, plus ATP; Potency, µM (highest dose often 32.7 µM), for inactives: top-dose activation (gain of signal), most hits filed as activators; shares compounds with FLuc inh-1; purified FLuc-C-HiBiT + ATP, HiBiT complementation luminescence; 8.7% of 1,300 active;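 note: signal reports ligand binding via conformational change of the enzyme rather than luciferase catalysis; % of control where 0% means no effect; nearly all actives have a fitted effect of over 55% in size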
FLuc inh-2: blocks firefly luciferase enzymatic activity | shares compounds with FLuc inh-1 | purified FLuc-C-HiBiT enzyme, luciferin luminescence | Potency, µM (titrated, usually from 32.7 µM), for inactives: top-dose activity change, negative = inhibition, actives largely listed as inhibitors | 42% of 1,300 active | AID 1963320; note: % is set by controls: 0 for no effect and ±100 for the full control effect; nearly all actives have a fitted effect of over 70% in size
* marks the source's active call; other numbers are inactive results; i = inactive; ? = inconclusive; · = no result given; [ ] = dose if it differs, or a comment. Unless noted, calls come from the whole dose curve; as a rule, active = well fitted curve in the direction sought with a large enough effect; inconclusive = small, poorly fitted or top-dose-only effect, or another doubt; inactive = no such curve, though single readings can be large; an effect the other way counts as inactive or inconclusive. Potency is the fitted concentration of half-maximal effect.

SMILES | NPR1 antag | FLuc inh-1 | NIH3T3 tox | HEK293 tox | others
CNCc1cccnc1 | · | · | i | 3%[230 µM]
CCCN1CCNc2cc(Nc3ccccc3)ncc2C1 | -1%[70.6 µM] | 6.3µM* | ? | 89µM* | FLuc SDR no ATP=27%[65.7 µM];FLuc SDR ATP=19%[65.7 µM];FLuc inh-2=?
O=C1Nc2ccccc2C12CCN(CC1CCCCC1)CC2 | · | · | -14% | ?
CCOC(=O)[C@H]1CN(C(=O)OCC(C)(C)C)[C@]2(C)C(=O)N(C)c3ccccc3[C@H]12 | · | · | ? | -26%[57.5 µM]
COc1ccc(CNC[C@H]2C[C@@H]3CCN2C[C@@H]3c2cc(-c3cccs3)nn2C)cc1 | 1%[70.6 µM] | i | ? | 45µM*
C#C[C@H]1CN2CC[C@H]1C[C@@H]2CNC(=O)Nc1cccc(C(F)(F)F)c1 | -2%[70.6 µM] | i | ? | ?
COc1cc2c(cc1Oc1cccc(N(C)C)c1)NC(=O)C21CCN(CC2CC2)CC1 | ? | i | 79µM* | ?
COc1cc2c(cc1OCC1CC1)NC(=O)C21CCN(c2nccs2)CC1 | -14%[70.6 µM] | i | ? | ?
OC[C@H]1C[C@@H](NC2CCOCC2)[C@H](O)[C@@H]1O | 1%[70.6 µM] | i | -8%[174 µM] | -6%[230 µM]
Cc1ncc2c(n1)C[C@@H]1CC[C@H]2N1C(=O)NCCc1ccccc1 | · | · | i | i
CCOC(=O)[C@H]1CN([S+](=O)([O-])c2cccs2)[C@]2(C)C(=O)N(CCOC)c3ccccc3[C@H]12 | · | · | ? | -18%[57.5 µM]
COc1cc2c(cc1-c1cccnc1)NC(=O)C21CCN(C(C)=O)CC1 | 8%[70.6 µM] | i | ? | -13%[172 µM]
COc1cc2c(cc1OCc1ccccc1)NC(=O)C21CCN(Cc2ccncc2)CC1 | ? | i | ? | ?
COc1cc2c(cc1Oc1ccccc1)NC(=O)C21CCN(C(=O)C(C)C)CC1 | 7%[70.6 µM] | i | -18%[138 µM] | ?
CCn1cc(-c2cc3c(cn2)CN(C)CCN3)cn1 | · | · | · | · | FLuc SDR no ATP=16%[65.7 µM];FLuc SDR ATP=9%[65.7 µM];FLuc inh-2=?
O=C(Nc1ccc2c(c1)OCCO2)c1cccn(Cc2ccccc2)c1=O | · | · | · | · | FLuc SDR no ATP=16%;FLuc SDR ATP=11%;FLuc inh-2=?
CCOC(=O)[C@H]1CN(C(=O)c2ccc(Cl)cc2)[C@]2(C)C(=O)N(CCOC(C)=O)c3ccccc3[C@H]12 | · | · | -24%[46.1 µM] | ?
CCCS(=O)(=O)NC[C@H]1C[C@@H]2CCN1C[C@@H]2c1cc(C(CC)CC)nc(-c2ccncc2)n1 | ? | i | ? | ?
COc1ccc(-c2cc([C@H]3CN4CC[C@H]3C[C@@H]4CNC(C)=O)n(C)n2)cc1 | 6%[70.6 µM] | i | ? | -3%[172 µM]
CCC(CC)c1cc([C@H]2CN3CC[C@H]2C[C@@H]3CNC(=O)Nc2ccc(OC)cc2)nc(-c2ccncc2)n1 | -7% | i | ? | 32µM*
Cc1nc(C)c(C(=O)N2[C@H]3CC[C@@H]2c2cnc(-c4ccc(F)cc4)nc2C3)s1 | 16µM* | ? | -21% | ?
COc1cc2c(cc1-c1cnn(C)c1)NC(=O)C21CCN(C(C)=O)CC1 | 2%[70.6 µM] | i | 32µM* | 2%[172 µM]
Cc1nc(-c2ccccc2Br)cc([C@H]2CN3CC[C@H]2C[C@@H]3CNC(=O)NC(C)C)n1 | -1% | i | ? | 79µM*
Cc1ncc2c(n1)C[C@@H]1CC[C@H]2N1C(=O)c1nn(C)c2ccccc12 | 11% | i | -12% | i
COc1cc2c(cc1OC1CCCC1)NC(=O)C21CCN(Cc2ccccc2)CC1 | -14%[70.6 µM] | i | 89µM* | ?
SMILES | NPR1 antag | FLuc inh-1 | NIH3T3 tox | HEK293 tox | others
CCC(CC)c1cc([C@H]2CN3CC[C@H]2C[C@@H]3CNC(=O)C(C)(C)C)nc(-c2ccncc2)n1 | -3% | i | ? | ?
CCN1CCCCC12Cc1ccccc1CN(C(=O)Cc1ccc(OC)cc1)C2 (stereo unspecified) | · | · | 4% | -24%
CN1CCN(C(=O)COc2ccc(-c3nc4ccccc4s3)cc2)CC1 | · | · | · | · | FLuc SDR no ATP=1.6µM*;FLuc SDR ATP=?;FLuc inh-2=0.5µM*
COc1ccc(-c2cc3c(cn2)CN(C)CCN3)cn1 | -21%[70.6 µM] | 6.3µM* | ? | -24%[230 µM] | FLuc SDR no ATP=20%[65.7 µM];FLuc SDR ATP=15%[65.7 µM];FLuc inh-2=?
CCC(CC)c1cc([C@H]2CN3CC[C@H]2C[C@@H]3CNC(=O)Nc2cccc(C#N)c2)nc(-c2ccncc2)n1 | -16% | i | 79µM* | ?
COc1ccc2c(c1)C1(CCN(C(=O)Nc3ccc4c(c3)OCCO4)C1)C(=O)N2C (stereo unspecified) | -15% | 10µM* | -4% | -29% | FLuc SDR no ATP=22%;FLuc SDR ATP=15%;FLuc inh-2=?
COCCN1C[C@H]2CN(CC3CC3)CCN2C1=O | -2%[70.6 µM] | i | -5%[230 µM] | 3%[230 µM]
C#C[C@H]1CN2CC[C@H]1C[C@@H]2COC(=O)Nc1ccc(C(C)(C)C)cc1 | -1%[70.6 µM] | i | 79µM* | ?
CN(C)Cc1ccccc1-c1ccc2n(c1=O)C[C@H]1C[C@@H]2CN(C(=O)c2cccs2)C1 | 0%[70.6 µM] | i | -8%[174 µM] | -10%[172 µM]
Cc1nc(-c2cccs2)cc([C@H]2CN3CC[C@H]2C[C@@H]3CNC(=O)c2ccccc2)n1 | -16%[70.6 µM] | i | ? | ?
Cc1nc(-c2ccco2)cc([C@H]2CN3CC[C@H]2C[C@@H]3CNC(=O)Nc2ccccc2)n1 | -11%[70.6 µM] | i | ? | 89µM*
COc1cc(NC(=O)OC[C@H]2C[C@@H]3CCN2C[C@@H]3c2cc(-c3ccc(N(C)C)cc3)nc(C)n2)cc(OC)c1 | ? | ? | 7.9µM* | 5.6µM*
O=C(NC1CCCCC1)N1C[C@@H]2C[C@H](C1)c1c(-c3cccs3)ccc(=O)n1C2 | 8%[70.6 µM] | i | ? | -6%[172 µM]
Cc1nc(-c2ccccc2Br)cc([C@H]2CN3CC[C@H]2C[C@@H]3CNC(=O)NC2CCCCC2)n1 | 1% | i | ? | ?
O=C(Nc1ccccc1)C1=NO[C@@H]2CN(Cc3ccccn3)C[C@H]12 | 5%[70.6 µM] | ? | -21%[138 µM] | ?

Bioassay records as filed in PubChem.
